Assay outcomes: PubChem, National Center for Advancing Translational Sciences (NCATS)
An excerpt weighted towards active compounds, which were near 9.3% of everything screened.
Sm TGR inh: blocks Schistosoma mansoni thioredoxin glutathione reductase; Potency, µM (top dose mostly 114 µM), inactives show at the highest dose activity change, negative = inhibition, actives largely listed as inhibitors; Q962Y6; purified TGR, DTNB reduction, TNB absorbance 405 nm; AID 485364; 3% of 360,000 active; also: potency is read from the fitted curve at half-maximal effect; nearly all actives have a fitted effect of over 60% in size
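First, TGR (20 nM dispensed) and NADPH were mixed with compound. Second, a 15 min room-temperature incubation followed. Third, further NADPH and then DTNB were added to start the reaction. Finally, TNB absorbance was monitored kinetically.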
VACV mCherry inh: inhibitors of vaccinia virus infection (mCherry reporter signal); Vaccinia virus mCherry reporter infection, fluorescence; Potency, µM (doses to about 36.5 µM), for inactives: at the highest dose activity change, negative = inhibition, usual class: inhibitors; 0.63% of 310,000 active; calls by dose curve; tested in A549 cells; also: potency is read from the fitted curve at half-maximal effect; nearly all actives have a fitted effect of over 35% in size
VACV Venus inh: vaccinia inhibition (Venus reporter); Vaccinia virus Venus reporter expression, fluorescence; Potency, µM (titrated, usually from 36.5 µM), without a hit: top-dose activity change, negative = inhibition, usual class: inhibitors; 0.46% of 330,000 active; calls by dose curve; tested in A549 cells; also: potency is read from the fitted curve at half-maximal effect; nearly all actives have a fitted effect of over 30% in size
HCMV inh: human cytomegalovirus inhibition; HFF cells, HCMV-luciferase reporter, 72 h; hits give low values; activity change, negative = inhibition, % at 57.5 µM; 4.5% of 410,000 active; AID 1259415; in the data active = activity change below about -60%; inconclusive = no clear call, values can overlap the other calls; inactive = above about -39%
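Two compound doses tested in HFFs infected with HCMV-luciferase, MOI 1 PFU/cell, 72 h at 37C. Lysate luminescence read with OneGlo; data normalized against buffer-only and 10uM Salinomycin inhibitor controls.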
FMDV antiviral: blocks foot and mouth disease virus; AID 1159524; FMDV antiviral cell-based qHTS; Potency, µM (doses to about 57.9 µM), for inactives: at the top dose activity change, negative = inhibition, most hits filed as inhibitors; 1.2% of 410,000 active; calls by dose curve; tested in HEK293T cells; also: read-out not given here; potency is read from the fitted curve at half-maximal effect; nearly all actives have a fitted effect of over 45% in size
HCV inhibitor: inhibitors of hepatitis C virus infection; 3.4% of 340,000 active; Huh7.5.1 HCVcc-Cre infection, luciferase reporter, 44 h; AID 651820; Potency, µM (top dose mostly 41.8 µM), for inactives: at the top dose activity change, negative = inhibition, most hits filed as inhibitors; also: potency is read from the fitted curve at half-maximal effect
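Seed cells (1,000/well) for 4 h; treat with compound and infect with HCVcc-Cre, moi about 0.5. Incubate 44 h, then detect luciferase activity.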
* hit, by the source's call; i = inactive; u = inconclusive; x = no result shown. Unless noted, calls follow the shape of the dose curve; as a rule, active = well fitted curve in the direction sought with a large enough effect; inconclusive = small, poorly fitted or top-dose-only effect, or another doubt; inactive = no such curve, though single readings can be large; an effect the other way counts as inactive or inconclusive. % is scaled to controls: 0 for no effect and ±100 for the full control effect.

SMILES	Sm TGR inh	VACV mCherry inh	VACV Venus inh	HCMV inh	FMDV antiviral	HCV inhibitor
COc1ccccc1/C=C/c1nc2ccccc2c(=O)o1	x	x	x	22	51%	17%
c1ccc(Oc2cnc3ccccc3n2)cc1	-19%	x	x	-28	24%	2%
COc1ccccc1N1CCN(C(=O)c2ccc(Cl)c(S(=O)(=O)NCc3ccco3)c2)CC1	-3%	u	u	-8	-25%	8.9µM*
c1ccc(CC2CCN(c3nc4ccccc4n4nnnc34)CC2)cc1	5%	x	-8%	-102*	0%	-3%
CC1CC(C)CN(S(=O)(=O)c2ccc(C(=O)N(C)Cc3ccccc3)cc2)C1 (configuration not stated)	x	x	x	-65*	0%	u
CCCN(CCC)C(=O)C1CCN(c2cc(C)nc3c(-c4ccc(OC)c(OC)c4)c(C)nn23)CC1	-11%	u	-24%	-14	-28%	u
COc1ccc(C2=NS(=O)(=O)N(C)C(C(=O)Nc3ccc(OC)c(OC)c3)=C2)cc1	-3%	i	-9%	u	u	u
CN1C(=O)/C(=C/c2cc(C(C)(C)C)c(O)c(C(C)(C)C)c2)NC1=S	1µM*	-12%	0%	1	-7%	7%
COc1cc2c(CCNC(C)=O)c[nH]c2cc1Cl	-1%	-14%	-9%	-92*	-14%	20%
COc1ccc(Oc2ccc(NC(=O)c3ccccc3C)cc2)cc1	x	-29%	-25%	-85*	-14%	u
O=C(CSc1ccccc1)N1CCCC(N2CCN(c3ccc(F)cc3)CC2)C1 (configuration not stated)	1%	-25%	-28%	-70*	-17%	10µM*
CC1=C(C(=O)OCc2ccccc2)C(c2ccc3ccccc3c2)NC(=O)N1CCCC(=O)O (configuration not stated)	-9%	-6%	-3%	-12	-16%	14%
CCc1ccc(CNCc2ccc(OCC(O)CN(C)Cc3ccccc3)cc2)nc1 (configuration not stated)	-18%	u	-12%	0	-23%	11µM*
O=C(COC(=O)COc1ccccc1)Nc1ccc2c(c1)OCCO2	x	i	-7%	9	-3%	-2%
COCc1cc(C)nc2sc(C(=O)Nc3ccccc3F)c(N)c12	-5%	x	x	-14	33%	10µM*
CN(C)/C(=C\C(=O)c1ccccc1)C(=O)c1ccccc1	x	i	-4%	12	-14%	7%
COc1ccc2nc(NC(=O)c3nc(S(=O)(=O)Cc4cccc(C)c4)ncc3Cl)sc2c1	u	u	u	-100*	u	x
Cc1ccc(S(=O)(=O)C(CCC(=O)c2ccc(Cl)cc2)C(N)=O)cc1 (configuration not stated)	5%	x	x	-21	-15%	12%
C=CCNC(=O)CN1c2cccc3cccc(c23)S1(=O)=O	-24%	x	x	1	4%	-1%
CC(C)N1C(=O)C(Cc2nc3ccccc3c(=O)n2-c2ccccc2)c2ccccc21 (configuration not stated)	2%	-28%	-17%	-72*	-11%	u
CC(C)(C)C(=O)Nc1sc2c(c1-c1nc3ccccc3[nH]1)CCCC2	-32%	x	x	-107*	-6%	u
COc1ccc(OCCC(=O)OCC(=O)NC2CCCCC2)cc1	x	-14%	-3%	-7	5%	18%
COc1ccccc1CNC(=O)C1CCCN(c2nnc(C)c3c(C)n(-c4ccccc4)nc23)C1 (configuration not stated)	5%	u	u	-11	-12%	x
CN(C)C1CCN(Cc2cc(COCc3ccccc3)c3cccnc3c2O)C1 (configuration not stated)	14µM*	x	x	x	-21%	x
CC1CC(C)CN(S(=O)(=O)c2ccc(C(=O)N(c3ccccn3)C3CCCCC3)cc2)C1 (configuration not stated)	9%	i	-14%	-23	-19%	-5%
SMILES	Sm TGR inh	VACV mCherry inh	VACV Venus inh	HCMV inh	FMDV antiviral	HCV inhibitor
COCc1ccc([C@@H]2C[C@H]3CN(Cc4ccccc4C)C(=O)[C@]34CCCN24)o1	-36%	x	x	-29	39%	-13%
CCOC(CNC(=O)C(=O)Nc1cc2c3c(c1)CCN3C(=O)CC2)OCC	1%	-16%	-11%	2	-13%	u
Cc1ccnn1CC(=O)N/N=C/c1ccc([N+](=O)[O-])s1	-24%	x	x	u	-16%	u
O=C(COc1ccc(F)cc1)N1CCCCCCC1	-8%	i	-1%	33	16%	15%
O=C(COC(=O)c1cc(NS(=O)(=O)c2cccs2)ccc1O)Nc1ccccc1	-3%	-17%	-11%	2	3%	-16%
CCC(=O)Oc1ccc(C/C(=N\O)c2ccc(O)cc2O)o1	7.9µM*	-24%	-15%	-8	u	u
COc1ccccc1N1CCN(C(=O)C(C)N(c2ccc(C)cc2)S(C)(=O)=O)CC1 (configuration not stated)	-16%	x	-19%	-16	u	-13%
O=c1cc(-c2ccccc2)nc2cc(-c3ccco3)[nH]n12	-21%	i	-4%	-10	32%	14%
Oc1ccc(O)c(-c2cnns2)c1	79µM*	-25%	-19%	u	u	u
COc1cccc(-c2cc3c(Nc4ccc(OC)cc4C)nccc3n2C)c1	x	x	x	-2	x	x
O=C(Nc1nnc(C(F)(F)F)s1)c1ccc(Br)s1	8%	10µM*	u	u	-5%	u
COc1cc2c(NC3CCN(C)CC3)nc(N3CCCN(C)CC3)nc2cc1OCCCN1CCCCC1	x	4µM*	3.5µM*	x	x	x
COc1ccc(/C=C/c2nc3ccccc3n2C)cc1	u	u	u	-85*	1.8µM*	u
O=C1C=C(c2cccc3c2Oc2ccccc2S3)C[C@@H](c2ccc(Cl)cc2)C1	-9%	-26%	-20%	16	-18%	-11%
COc1cccc(CNC(=O)CSc2ccc(-c3ccccn3)nn2)c1	-9%	-22%	-15%	-32	-5%	-1%
CN1CC(C(=O)c2cccc(C(F)(F)F)c2)C(c2ccc(Cl)cc2)C1 (configuration not stated)	-3%	i	-7%	-72*	u	-17%
COCCNC(=O)CN1C(=O)NC(c2ccccc2)(c2ccccc2)C1=O	-12%	-20%	-11%	-17	-7%	22%
Cc1ccc(S(=O)(=O)N2CCCN(C(C)c3nc4ccccc4c(=O)[nH]3)CC2)cc1 (configuration not stated)	u	x	x	-19	-12%	-11%
O=C(Nc1ccccc1)c1ccc2nc(-c3ccco3)c(-c3ccco3)nc2c1	3.2µM*	4%	-15%	1	-23%	8.9µM*
Cn1ncc(Oc2ccc([N+](=O)[O-])cc2)c(Cl)c1=O	2%	u	-13%	-91*	1%	-8%
COc1ccc(-n2nc3c(N4CCCC(C(=O)NCCc5ccccc5C)C4)nnc(C)c3c2C)cc1 (configuration not stated)	-2%	-27%	-8%	-87*	-7%	x
